Source: the supplement of paper PMC6555819

Key:
Test in all cases: PBM binding z-score (relative to random genomic background probes); higher = stronger binding; sequences stand for … in GC…GCGATTGACAGCGTAGAATGAAGG
[1] = tested on: FXR:RXRa (NR concentration 270 nM, RXRa partner concentration 90 nM)
Method in brief: (§1)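 Probes were double-stranded and carried 34-nt variable regions with direct-repeat seeds, single-nucleotide variants, half-site ablations and random human genomic background sequences, printed on custom Agilent 4×180K protein-binding microarrays. Arrays were incubated 1 h with ligand-free nuclear receptor dimers in PBS pH 7.4, 2% milk, 0.02% Triton X-100, 1 mM DTT, 0.2 mg/mL BSA and 0.4 mg/ml salmon testes DNA. Antibodies against each partner (one per run) detected binding, and scanned fluorescence was regression-normalized. Binding z-scores use the random background probes as reference.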

[2] = tested on: LXRa:RXRa (NR concentration 270 nM, RXRa partner concentration 90 nM)
Method in brief: as §1

[3] = tested on: LXRa homodimer (NR concentration 270 nM)
Method in brief: as §1

[4] = tested on: LXRb:RXRa (NR concentration 270 nM, RXRa partner concentration 90 nM)
Method in brief: as §1

[5] = tested on: LXRb homodimer (NR concentration 270 nM)
Method in brief: as §1

[6] = tested on: PPARa:RXRa (NR concentration 270 nM, RXRa partner concentration 90 nM)
Method in brief: as §1

[7] = tested on: PPARg:RXRa (NR concentration 180 nM, RXRa partner concentration 90 nM)
Method in brief: as §1

[8] = tested on: PPARg:RXRa 270nM:90nM, anti-RXR (NR concentration 270 nM, RXRa partner concentration 90 nM)
Method in brief: as §1

[9] = tested on: PPARg:RXRa 30nM:10nM, anti-RXR (NR concentration 30 nM, RXRa partner concentration 10 nM)
Method in brief: as §1

[10] = tested on: PPARg:RXRa 90nM:30nM, anti-RXR (NR concentration 90 nM, RXRa partner concentration 30 nM)
Method in brief: as §1

[11] = tested on: PPARg:RXRa DBDmut IVT, anti-RXR (DBD mutation: RXRa K156A/R161A, NR concentration 270 nM, RXRa partner concentration 90 nM)
Method in brief: as §1

[12] = tested on: PPARg:RXRa IVT, anti-PPARg (NR concentration 270 nM, RXRa partner concentration 90 nM)
Method in brief: as §1

[13] = tested on: PPARg DBDmut:RXRa IVT, anti-PPARg (DBD mutation: PPARg1 K132A/R137A, NR concentration 270 nM, RXRa partner concentration 90 nM)
Method in brief: as §1

[14] = tested on: PPARg DBDmut IVT, anti-PPARg (DBD mutation: PPARg1 K132A/R137A, NR concentration 270 nM)
Method in brief: as §1

[15] = tested on: PPARg homodimer (NR concentration 180 nM)
Method in brief: as §1

[16] = tested on: PXR:RXRa (NR concentration 270 nM, RXRa partner concentration 90 nM)
Method in brief: as §1

[17] = tested on: PXR homodimer (NR concentration 270 nM)
Method in brief: as §1

[18] = tested on: RARa:RXR (NR concentration 270 nM, RXRa partner concentration 90 nM)
Method in brief: as §1

[19] = tested on: RARa homodimer (NR concentration 270 nM)
Method in brief: as §1

[20] = tested on: RARb:RXRa (NR concentration 270 nM, RXRa partner concentration 90 nM)
Method in brief: as §1

Sequence	PBM binding z-score [1]	PBM binding z-score [2]	PBM binding z-score [3]	PBM binding z-score [4]	PBM binding z-score [5]	PBM binding z-score [6]	PBM binding z-score [7]	PBM binding z-score [8]	PBM binding z-score [9]	PBM binding z-score [10]	PBM binding z-score [11]	PBM binding z-score [12]	PBM binding z-score [13]	PBM binding z-score [14]	PBM binding z-score [15]	PBM binding z-score [16]	PBM binding z-score [17]	PBM binding z-score [18]	PBM binding z-score [19]	PBM binding z-score [20]
AGTCAAAGTTCACTAGGTAACGAAAGATTCAGCT	5.29	5.15	2.87	3.05	0.803	4.94	7.8	6.56	3.66	5.74	2.71	5.36	0.953	1.35	2.81	3.8	2.41	2.8	1.47	4.54
TCTCGGAGGACACGAAAGCTCAGAGCTCGACATC	0.278	-0.178	-0.494	-0.291	-1.33	0.0148	0.133	0.762	2.01	1.21	1.28	0.237	-0.991	-1.02	-0.895	-0.392	-0.855	-0.157	-0.395	1.31
CGTCCAAGGTAATAGGAGGTCAGTGAAGACAGAT	1.29	5.47	3.58	2.99	-0.518	2.14	0.506	0.791	-0.301	0.264	0.553	1.63	0.188	-0.16	1.61	2.8	0.938	2.15	1.12	2.23
CCAGGCAGGTGAAAGGTAACTCAGTCTGGTACGC	0.326	0.496	-0.353	0.47	-0.921	3.13	5.95	6.52	4.44	7.19	2.16	3.13	-1.38	-0.814	1.59	0.457	-0.265	1.53	-0.973	1.02
ATCGAAAGGTCGACGTGAGTATAGAGAAAGGGAA	3.97	3.07	-0.0365	2.39	0.422	4.06	2.45	2.9	1.04	2.13	-0.328	1.19	1.19	0.607	0.972	2.21	0.153	2.94	-0.0772	3.82
CATACAGGGTCAGCTAGGACAGAGTAGGGACGGC	4.48	2.8	-0.0468	2.29	0.178	4.13	3.16	2.87	0.481	1.76	1.2	2.23	0.778	0.0196	0.881	2.07	0.128	3	0.439	4.04
TCATATAGGTGATACAGGTGAAAGTCGGCATCTA	0.938	1.04	0.153	0.984	-0.0198	2.33	1.96	2.94	3.85	3.55	4.78	4.31	1.81	1.2	1.4	0.783	0.342	0.978	1.22	0.996
CCAGCTAGGTCAATGGTCAGCTAAAGCAGCTCGC	2.92	2.06	-0.24	1.27	-0.685	3.2	5.08	5.75	3.27	5.34	4.9	4.47	-0.141	-0.0695	1.28	0.737	-0.176	1.49	-0.163	3.73
GCTAGCAGGCCATTTGGGTCACCCAATGACGGGC	0.339	-0.142	-0.557	0.0231	-1.02	1.67	0.947	0.784	-0.28	0.167	1.07	2.71	-0.843	-0.885	-0.136	0.692	0.0143	1.02	-0.844	1.62
GCTATTAGTTGAAAGGGCAACGGAATGATTCTCG	0.364	0.524	0.225	0.73	-0.171	2.5	2.45	4.33	2.24	4.02	0.701	0.992	1.04	0.361	0.8	0.606	0.255	1.19	0.995	1.93
AGAATGAGGTTAAGATCAGAGAAACAGAATACAT	2.3	2.12	0.0426	1.9	-0.125	3.61	2.54	2.18	0.874	1.71	2.25	2.51	1.54	1.04	0.538	1.22	0.611	2.03	0.226	1.86
AGTCAAATTTCAGGACGAGGTAACGTAAAGCACG	0.0503	-0.145	0.0565	0.0191	-0.153	-0.229	0.688	-0.178	-0.0529	-0.261	-0.406	0.239	0.677	0.285	0.523	-0.111	0.169	0.428	0.17	0.269
GCTTGTAGATCAAGGTTAAGAATGACTAAGCTAA	0.096	0.324	-0.618	0.368	-0.604	1.37	1.3	1.95	0.416	1.72	1.74	0.924	0.367	0.28	-0.624	0.546	-0.428	0.94	-0.617	0.932
CCTGCTAGGTCAATGGTCATCTAAAGCAGCTCGC	2.9	2.28	0.085	1.68	0.00102	3.22	4.71	5.48	3.24	5.52	4.11	3.89	-0.358	-0.372	1.1	1.35	-0.609	2.05	-0.14	3.75
